# Data reported in ChEMBL document CHEMBL1961873, “Compounds: GSK PKIS; Assays: Nanosyn kinase panel” (2012).
# Biological target: T1, Serine/threonine-protein kinase Chk1 (Homo sapiens) (UniProt O14757);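 also: mean inhibition of CHEK1, part of the GSK PKIS profiling set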
# T1 sequence (whole entry): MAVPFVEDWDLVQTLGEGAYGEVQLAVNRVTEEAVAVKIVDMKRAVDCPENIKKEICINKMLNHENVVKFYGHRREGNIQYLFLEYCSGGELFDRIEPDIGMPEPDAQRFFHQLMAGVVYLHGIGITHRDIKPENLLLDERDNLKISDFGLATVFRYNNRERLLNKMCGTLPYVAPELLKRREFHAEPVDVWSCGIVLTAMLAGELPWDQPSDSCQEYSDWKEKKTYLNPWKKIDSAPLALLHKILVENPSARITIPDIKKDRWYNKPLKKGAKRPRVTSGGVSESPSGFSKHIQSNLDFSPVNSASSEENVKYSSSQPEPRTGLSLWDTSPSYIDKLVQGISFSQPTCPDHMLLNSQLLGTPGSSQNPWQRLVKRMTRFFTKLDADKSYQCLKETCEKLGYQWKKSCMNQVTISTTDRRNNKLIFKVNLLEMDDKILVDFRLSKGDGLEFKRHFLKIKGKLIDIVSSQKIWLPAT
# Conditions: at 1 µM
row,Compound,inhibition
1,CCn1c(-c2nonc2N)nc2c(C#CC(C)(C)O)nc(O[C@@H](CN)c3ccccc3)cc21,31.1%
2,Nc1nonc1-c1nc2cnccc2n1C1CCCCC1,1.88%
3,CCn1c(-c2nonc2N)nc2c(C#CC(C)(C)O)ncc(OCC3CCNCC3)c21,5.91%
4,NC(=O)c1sc(-n2cnc3cc(C(F)(F)F)ccc32)cc1OCc1ccccc1Br,0.96%
5,Cc1cc(-c2ccco2)cc(C)c1/C=C/c1cncc(-c2nn[nH]n2)c1,-1.92%
6,NS(=O)(=O)c1ccc(-c2ccc3c(NC(=O)C4CC4)n[nH]c3c2)cc1,4.16%
7,COc1cc(C=NNc2ncnc3c2cnn3Cc2ccccc2)ccc1O,-3.22%
8,COc1cccc(COc2cc(-n3cnc4ccccc43)sc2C(N)=O)c1,-2.21%
9,NS(=O)(=O)c1ccc(N/C=C2\C(=O)Nc3ccc4ncsc4c32)cc1,33%
10,COc1cccc(-n2ncc3c(N/N=C/c4ccncc4)ncnc32)c1,5.7%
11,CCn1c(-c2nonc2N)nc2c(C#CC(C)(C)O)ncc(OC[C@@H]3CCCN3)c21,2.95%
12,Fc1ccc(-c2ncn(C3CCNCC3)c2-c2ccnc(Oc3ccccc3)n2)cc1,0.04%
13,CCn1c(-c2nonc2N)nc2c(C#CCN)ncc(OCCCN)c21,0.26%

# Biological target: Serine/threonine-protein kinase Chk2 (Homo sapiens) (UniProt O96017)
# Conditions: at 0.1 µM
# Sequence of Serine/threonine-protein kinase Chk2 (Homo sapiens) (O96017 whole entry): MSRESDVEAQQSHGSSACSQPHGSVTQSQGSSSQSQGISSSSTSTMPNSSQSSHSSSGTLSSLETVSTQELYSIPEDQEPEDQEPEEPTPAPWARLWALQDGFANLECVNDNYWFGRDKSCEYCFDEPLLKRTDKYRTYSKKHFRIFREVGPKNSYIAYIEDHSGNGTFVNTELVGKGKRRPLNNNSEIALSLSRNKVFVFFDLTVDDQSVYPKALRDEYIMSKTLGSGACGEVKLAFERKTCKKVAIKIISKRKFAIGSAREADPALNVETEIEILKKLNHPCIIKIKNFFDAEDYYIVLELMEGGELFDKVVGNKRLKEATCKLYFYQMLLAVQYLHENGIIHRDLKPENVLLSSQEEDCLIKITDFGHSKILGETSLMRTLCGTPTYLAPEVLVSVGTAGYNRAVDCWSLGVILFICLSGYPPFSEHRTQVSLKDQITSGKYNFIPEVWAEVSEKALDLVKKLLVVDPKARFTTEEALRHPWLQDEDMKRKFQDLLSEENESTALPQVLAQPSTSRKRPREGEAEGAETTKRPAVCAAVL
row,Compound,inhibition
1,CCn1c(-c2nonc2N)nc2c(C#CC(C)(C)O)nc(O[C@@H](CN)c3ccccc3)cc21,2.31%
2,Nc1nonc1-c1nc2cnccc2n1C1CCCCC1,-2%
3,CCn1c(-c2nonc2N)nc2c(C#CC(C)(C)O)ncc(OCC3CCNCC3)c21,2.91%
4,NC(=O)c1sc(-n2cnc3cc(C(F)(F)F)ccc32)cc1OCc1ccccc1Br,1.22%
5,Cc1cc(-c2ccco2)cc(C)c1/C=C/c1cncc(-c2nn[nH]n2)c1,-0.74%
6,NS(=O)(=O)c1ccc(-c2ccc3c(NC(=O)C4CC4)n[nH]c3c2)cc1,1.56%
7,COc1cc(C=NNc2ncnc3c2cnn3Cc2ccccc2)ccc1O,-3.42%
8,COc1cc2c(cc1Nc1nc(Nc3ccsc3C(N)=O)c3cc[nH]c3n1)N(C(=O)CN(C)C)CCC2,2.31%
9,COc1cccc(COc2cc(-n3cnc4ccccc43)sc2C(N)=O)c1,-0.72%
10,NS(=O)(=O)c1ccc(N/C=C2\C(=O)Nc3ccc4ncsc4c32)cc1,4.73%
11,COc1cccc(-n2ncc3c(N/N=C/c4ccncc4)ncnc32)c1,2.56%
12,CCn1c(-c2nonc2N)nc2c(C#CC(C)(C)O)ncc(OC[C@@H]3CCCN3)c21,0.37%
13,Fc1ccc(-c2ncn(C3CCNCC3)c2-c2ccnc(Oc3ccccc3)n2)cc1,1.16%
14,CCn1c(-c2nonc2N)nc2c(C#CCN)ncc(OCCCN)c21,-1.17%

# Biological target: Serine/threonine-protein kinase Chk2 (Homo sapiens) (UniProt O96017)
# Conditions: at 1 µM
row,Compound,inhibition
1,CCn1c(-c2nonc2N)nc2c(C#CC(C)(C)O)nc(O[C@@H](CN)c3ccccc3)cc21,26.7%
2,Nc1nonc1-c1nc2cnccc2n1C1CCCCC1,-1.47%
3,CCn1c(-c2nonc2N)nc2c(C#CC(C)(C)O)ncc(OCC3CCNCC3)c21,6.65%
4,NC(=O)c1sc(-n2cnc3cc(C(F)(F)F)ccc32)cc1OCc1ccccc1Br,0.32%
5,Cc1cc(-c2ccco2)cc(C)c1/C=C/c1cncc(-c2nn[nH]n2)c1,-0.4%
6,NS(=O)(=O)c1ccc(-c2ccc3c(NC(=O)C4CC4)n[nH]c3c2)cc1,2.29%
7,COc1cc(C=NNc2ncnc3c2cnn3Cc2ccccc2)ccc1O,-3.47%
8,COc1cc2c(cc1Nc1nc(Nc3ccsc3C(N)=O)c3cc[nH]c3n1)N(C(=O)CN(C)C)CCC2,11.8%
9,COc1cccc(COc2cc(-n3cnc4ccccc43)sc2C(N)=O)c1,-0.59%
10,NS(=O)(=O)c1ccc(N/C=C2\C(=O)Nc3ccc4ncsc4c32)cc1,19.1%
11,COc1cccc(-n2ncc3c(N/N=C/c4ccncc4)ncnc32)c1,4.89%
12,CCn1c(-c2nonc2N)nc2c(C#CC(C)(C)O)ncc(OC[C@@H]3CCCN3)c21,1.08%
13,Fc1ccc(-c2ncn(C3CCNCC3)c2-c2ccnc(Oc3ccccc3)n2)cc1,1.46%
14,CCn1c(-c2nonc2N)nc2c(C#CCN)ncc(OCCCN)c21,0.23%

# Biological target: Death-associated protein kinase 1 (Homo sapiens) (UniProt P53355);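 also: reported figure is the mean inhibition of DAPK1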
# Conditions: at 0.1 µM
# Sequence of Death-associated protein kinase 1 (Homo sapiens) (P53355 whole entry, looked up): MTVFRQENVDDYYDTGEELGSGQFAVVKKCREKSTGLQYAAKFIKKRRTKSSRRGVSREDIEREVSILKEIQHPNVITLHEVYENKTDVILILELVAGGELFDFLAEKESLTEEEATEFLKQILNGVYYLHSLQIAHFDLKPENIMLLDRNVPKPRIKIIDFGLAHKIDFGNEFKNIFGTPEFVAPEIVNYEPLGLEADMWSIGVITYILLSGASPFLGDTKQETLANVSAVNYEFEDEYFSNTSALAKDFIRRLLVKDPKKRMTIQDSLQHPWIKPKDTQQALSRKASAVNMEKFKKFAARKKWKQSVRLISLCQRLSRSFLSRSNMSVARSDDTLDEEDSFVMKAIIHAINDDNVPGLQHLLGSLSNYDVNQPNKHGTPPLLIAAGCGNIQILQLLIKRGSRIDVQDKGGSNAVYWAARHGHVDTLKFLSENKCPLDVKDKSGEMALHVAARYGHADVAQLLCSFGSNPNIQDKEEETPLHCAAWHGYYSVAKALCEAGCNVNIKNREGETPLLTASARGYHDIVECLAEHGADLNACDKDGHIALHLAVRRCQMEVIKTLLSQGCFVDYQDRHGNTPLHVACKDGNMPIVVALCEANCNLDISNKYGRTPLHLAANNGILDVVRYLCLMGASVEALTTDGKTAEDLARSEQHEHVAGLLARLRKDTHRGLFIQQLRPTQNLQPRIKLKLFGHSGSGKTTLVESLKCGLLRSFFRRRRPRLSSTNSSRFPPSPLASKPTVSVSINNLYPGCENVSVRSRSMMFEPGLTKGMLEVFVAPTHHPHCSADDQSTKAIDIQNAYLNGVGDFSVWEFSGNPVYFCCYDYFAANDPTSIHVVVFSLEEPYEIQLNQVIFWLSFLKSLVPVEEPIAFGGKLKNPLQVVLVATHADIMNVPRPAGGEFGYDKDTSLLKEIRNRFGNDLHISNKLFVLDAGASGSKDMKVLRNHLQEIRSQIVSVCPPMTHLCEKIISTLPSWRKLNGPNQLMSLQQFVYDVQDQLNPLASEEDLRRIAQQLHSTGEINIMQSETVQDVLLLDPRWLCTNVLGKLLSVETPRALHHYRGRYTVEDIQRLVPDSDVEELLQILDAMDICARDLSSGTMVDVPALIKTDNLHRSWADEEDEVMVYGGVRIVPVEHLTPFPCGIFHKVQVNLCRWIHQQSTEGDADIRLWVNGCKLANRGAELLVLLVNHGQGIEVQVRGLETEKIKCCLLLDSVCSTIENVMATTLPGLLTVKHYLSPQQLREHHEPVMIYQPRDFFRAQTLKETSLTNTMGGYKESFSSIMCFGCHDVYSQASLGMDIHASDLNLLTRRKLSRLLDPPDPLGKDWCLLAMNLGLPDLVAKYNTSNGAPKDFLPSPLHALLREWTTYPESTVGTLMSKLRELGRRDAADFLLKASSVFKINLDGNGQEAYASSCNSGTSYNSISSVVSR
row,Compound,inhibition
1,CCn1c(-c2nonc2N)nc2c(C#CC(C)(C)O)nc(O[C@@H](CN)c3ccccc3)cc21,-0.91%
2,Nc1nonc1-c1nc2cnccc2n1C1CCCCC1,-1.34%
3,CCn1c(-c2nonc2N)nc2c(C#CC(C)(C)O)ncc(OCC3CCNCC3)c21,1.8%
4,NC(=O)c1sc(-n2cnc3cc(C(F)(F)F)ccc32)cc1OCc1ccccc1Br,1.27%
5,Cc1cc(-c2ccco2)cc(C)c1/C=C/c1cncc(-c2nn[nH]n2)c1,1.92%
6,NS(=O)(=O)c1ccc(-c2ccc3c(NC(=O)C4CC4)n[nH]c3c2)cc1,3.27%
7,COc1cc(C=NNc2ncnc3c2cnn3Cc2ccccc2)ccc1O,-3.06%
8,COc1cc2c(cc1Nc1nc(Nc3ccsc3C(N)=O)c3cc[nH]c3n1)N(C(=O)CN(C)C)CCC2,2.17%
9,COc1cccc(COc2cc(-n3cnc4ccccc43)sc2C(N)=O)c1,1.92%
10,NS(=O)(=O)c1ccc(N/C=C2\C(=O)Nc3ccc4ncsc4c32)cc1,5.66%
11,COc1cccc(-n2ncc3c(N/N=C/c4ccncc4)ncnc32)c1,4.45%
12,CCn1c(-c2nonc2N)nc2c(C#CC(C)(C)O)ncc(OC[C@@H]3CCCN3)c21,1.35%
13,Fc1ccc(-c2ncn(C3CCNCC3)c2-c2ccnc(Oc3ccccc3)n2)cc1,-0.62%
14,CCn1c(-c2nonc2N)nc2c(C#CCN)ncc(OCCCN)c21,-2.99%
